Assay outcomes deposited in PubChem BioAssay by National Center for Advancing Translational Sciences (NCATS).
ATXN2 expr inh: Primary qHTS for Inhibitors of ATXN expression; 0.72% of 360,000 active; Potency, µM (highest dose often 57 µM), without a hit: at the highest dose activity change, negative = inhibition, hits mostly inhibitors; HEK-293 ATXN2-luciferase reporter, luminescence, 24 h; note: % is set by controls: 0 for no effect and ±100 for the full control effect; nearly all actives have a fitted effect of over 55% in size
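qHTS (up to 57 uM final) was run with 24 h compound exposure of reporter cells at 37 °C. Each well was multiplexed: SteadyGlo luminescence measured ATXN2-luciferase expression after a fluorogenic Gly-Phe-AFC viability readout (25 uM final).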
TGFb inhibitor: qHTS for Inhibitors of TGF-b; Potency, µM (doses to about 46.1 µM), for inactives: at the top dose activity, negative = inhibition, most hits filed as inhibitors; 1.2% of 410,000 active; HepG2 CAGA-GFP TGF-b/SMAD3 reporter, GFP fluorescence, 18 h; TGF-beta stimulated, 500 pg/mL final; note: % is set by controls: 0 for no effect and ±100 for the full control effect; nearly all actives have a fitted effect of over 65% in size
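Read-out: total well GFP (ex488/em500-530) summed from mean per-cell fluorescence. Cells: HEPG2 CAGA-GFP, 1% FBS DMEM, 18 h at 37 degrees C with 500 pg/mL final TGF-beta. Unstimulated wells served as the full-inhibition control; stimulated DMSO wells = 0%.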
ATXN viability: Viability Counterscreen for Primary qHTS for Inhibitors of ATXN expression | S2 cells (HEK-293 line with an ATXN2-luciferase reporter) viability, CellTiter-Fluor protease fluorescence, 24 h | Potency, µM (doses to about 56.7 µM), usual class: cytotoxic | 0.49% of 400,000 active | AID 651635, 2014; note: nearly all actives have a fitted effect of over 40% in size
HT1080NT lethal: qHTS for induction of synthetic lethality in tumor cells producing 2HG: qHTS for the HT-1080-NT fibrosarcoma cell line; AID 686970, 2013; HT-1080-NT fibrosarcoma viability, CellTiter-Glo ATP luminescence, 48 h; 1.6% of 360,000 active; Potency, µM (doses to about 46.1 µM), without a hit: top-dose activity, negative = less viability, hits mostly cytotoxic;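 note: NT is the 2HG producing partner of a matched IDH1 knockdown line; 0% = DMSO-treated cells and -100% = media-only wells without cells; nearly all actives have a fitted effect of over 55% in size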
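Compounds were tested in concentration-response format on HT-1080-NT cells for 48 hours at 37 degrees C. Cell viability came from CellTiter-Glo luminescence; curves were classified by r2, response magnitude and activity.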
HepG2 tox: qHTS for Inhibitors of TGF-b: Cytotox Counterscreen; HepG2 CAGA-GFP viability, ATP luminescence, 18 h; 0.76% of 410,000 active; AID 588856, 2011; Potency, µM (series often up to 46.1 µM), for the others: at the top dose activity change, negative = cytotoxicity, actives largely listed as cytotoxic
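HepG2 CAGA-GFP cells (1000/well, DMEM with 1% FBS) received compound, then TGF-beta at 500 pg/mL final, and were incubated 18 hours at 37 degrees C. Viability was read by CellTiter-Glo luminescence. Media-only wells were set as complete cell-killing and DMSO as no toxicity.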
HT1080 IDH1KD tx: qHTS for induction of synthetic lethality in tumor cells producing 2HG: qHTS for the HT-1080-IDH1KD cell line | HT-1080 IDH1 knockdown viability, ATP luminescence, 48 h | Potency, µM (doses to about 46.1 µM), for the others: top-dose activity, negative = toxicity, hits mostly cytotoxic | AID 686971, 2013 | 2% of 360,000 active;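 note: 0% = DMSO wells and -100% = cell-free medium wells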
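Viability of IDH1-knockdown HT-1080 fibrosarcoma cells was assessed by CellTiter-Glo after 48 h at 37 °C with titrated compound; concentration-effect curves were classified by fit quality and response size.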
* = called active by the depositor; i = inactive; ? = inconclusive; . = no result shown; ! = not confirmed by another sample. Only some compounds are listed: those with a hit (about 3.9% of all), similar ones and a draw of the others. Calls come from the whole dose curve; as a rule, active = well fitted curve in the direction sought with a large enough effect; inconclusive = small, poorly fitted or top-dose-only effect, or another doubt; inactive = no such curve, though single readings can be large; an effect the other way counts as inactive or inconclusive. Potency is the fitted concentration of half-maximal effect.

SMILES | ATXN2 expr inh | TGFb inhibitor | ATXN viability | HT1080NT lethal | HepG2 tox | HT1080 IDH1KD tx
COc1ccc(-c2onc(C)c2-c2ccccc2)c(O)c1 | -17.3% | -19.4% | ? | ? | -29.7% | 16.4µM*
CN(C)Cc1c(C(=O)NCCOc2ccc(C(=O)NO)cc2)oc2ccccc12 | 119.5% | . | . | . | . | .
CCc1cccc(C)c1Nc1c(-c2ccsc2)nc2ncccn12 | . | ? | . | . | -33.2% | .
Cc1c(Cl)cccc1N1C(N)=C(C#N)C(c2cc(CN3CCOCC3)cs2)C2=C1CCCC2=O (stereo not given) | 4.4% | -3.6% | i | . | -21.3% | .
CCCOC(=O)c1ccc(Oc2cn[nH]c2-c2ccc(OC)cc2O)cc1 | ? | ? | ? | 20.6µM* | -80.6% | 18.4µM*
CC1(C)Cc2ccccc2C(Nn2cnnc2)=N1 | 3.8% | -13.6% | i | 6.4% | 6.9% | 2.4%
Clc1ccc(OCc2nc(-c3ccccn3)n[nH]2)cc1 | ? | -22.7% | ? | ? | -10.7% | 10µM*
CN(C)CCCNS(=O)(=O)c1ccc(NC2CCCCCC2)c([N+](=O)[O-])c1 | -35.5% | 22.4µM* | i | ? | -171.3% | ?
CC(=O)NCCCNC(=S)NCCCN(Cc1ccc(Cl)cc1)c1ccc(Br)cn1 | ? | 15.8µM* | ? | . | 12.6µM*! | .
Cc1cccc(OCC(=O)NCC(=O)N/N=C/c2cc(Br)cc(Br)c2O)c1 | 14.1µM* | -4.4% | i | ? | -14.6% | ?
Cc1ccc(NC(=O)NCCN2CCN(c3ccccc3)CC2)cc1Cl | 11.6% | 8.2% | i | -24.9% | -8.5% | ?
CCc1c(-c2ccccc2)nc2ccccc2c1C(=O)NCCc1ccccc1 | . | ? | . | . | -44.4% | .
COc1cccc(/C=C2\SC(=S)N(CCCC(=O)N(CCO)c3ccccc3)C2=O)c1 | 22.4µM* | ? | ? | ? | -57.6% | ?
CCn1c(=N)n(CC(=O)c2ccc(Cl)c(Cl)c2)c2ccccc21 | -0.6% | ? | i | ? | -69.6% | 23.1µM*
COc1cccc(N2CCN(C(=O)c3ccc(CS(=O)c4ccccc4C)o3)CC2)c1 (stereo not given) | -20.0% | -15.2% | i | 0.461µM* | -5.7% | 0.731µM*
C#CCOCCOCCOCCNc1nc(N2CCN(C(=O)CCCCCCCCCCNC(=O)[C@H](CCCCN)n3cc(C)nn3)CC2)nc(N2CCN(C(=O)CCCCCCCCCCNC(=O)[C@@H]([C@H](C)O)n3cc(C)nn3)CC2)n1 | ? | ? | . | 10.3µM* | -40.6% | ?
Cc1ccc(CN=Cc2[nH]c3ccc(Br)c(Cl)c3c2O)cc1 | -21.3% | -7.1% | i | -24.3% | 17.8µM* | 17.8µM*
CCOc1ccc(N2CC(c3nc4ccccc4n3CCCCOc3ccc(OC)cc3)CC2=O)cc1 (stereo not given) | ? | ? | ? | . | -32.4% | .
O=C(O)c1ccc(N/N=C/c2cn(Cc3ccccc3F)c3ccccc23)cc1 | 103.8% | 11.2µM* | i | ? | -20.6% | ?
N#CC1=C(N)NC(=S)C(C(N)=O)C1c1ccccc1F (stereo not given) | -30.6% | 0.0% | i | -26.7% | -16.0% | ?
CC(C)N(CC(=O)Nc1ccc(Cl)cc1C(F)(F)F)C(=O)CCl | 18.9µM* | ? | ? | 6.51µM* | -40.7% | 6.51µM*
Cc1cc(Cl)ccc1NC(=O)CN1C(=O)COc2ccc(S(=O)(=O)Nc3ccccc3)cc21 | -9.4% | 14.1µM* | ? | . | -18.8% | .
COc1cccc(NC(=O)Nc2ccc(C(C)(C)C)cc2)c1 | -28.7% | ? | ? | 16.4µM* | -38.5% | ?
CCc1cccc(C)c1Nc1c(-c2ccc(SC)cc2)nc2sccn12 | . | 20µM* | . | . | -38.5% | .
CN(C)CCCN(Cc1cc2cc3c(cc2[nH]c1=O)OCO3)C(=S)Nc1ccccc1 | -33.6% | 57.1% | i | -6.1% | 1.9% | -4.5%
SMILES | ATXN2 expr inh | TGFb inhibitor | ATXN viability | HT1080NT lethal | HepG2 tox | HT1080 IDH1KD tx
Cc1cc(C)n(-c2nc(NCCN(C)C)c3c4c(sc3n2)CCCC4)n1 | 14.1µM* | ? | 22.4µM* | 20.6µM* | 4.47µM* | 20.6µM*
CCOc1ccc(S(=O)(=O)NCc2ccncc2)cc1NC(=O)c1ccccc1F | -0.9% | -20.8% | i | ? | -23.6% | 23.1µM*
O=C(CCN1Cc2ccccc2OC(c2ccccc2F)C1)N1CCC(N2CCCC(O)C2)CC1 (stereo not given) | . | . | i | . | . | .
C[C@@H](C(=O)NCCc1ccccc1F)N1C(=O)N2CCc3c([nH]c4ccccc34)[C@@]2(C)C1=O | -7.1% | ? | ? | -15.6% | -28.6% | -17.1%
O=c1cc2oc3cc(O)c(O)cc3c(-c3ccccc3O)c-2cc1O | . | 16.0% | i | -14.6% | -23.5% | -16.0%
O=C1/C(=C/c2cccc(Br)c2)SC(=S)N1CCC(=O)N(CCO)c1ccccc1 | 0.1% | ? | i | -4.4% | -43.4% | 4.4%
COc1ccccc1N(C(C)=O)C1=C(Cl)C(=O)c2ccccc2C1=O | . | -17.7% | . | 18.4µM* | 11.2µM* | 7.31µM*
